High-throughput results (PubChem)
esBAF inh – SWI/SNF esBAF complex inhibition. mouse ES cells, Bmi1-luciferase knock-in reporter, 24 h; 100% = twice the neutral-well signal. reporter increase, % at 12.5 µM. actives 2% (n = 350,000); in the data active = activation above about 40%;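 also: 0% = median of the plate's neutral control wells and 100% = double that signal; a rise in the Bmi1 reporter signal indicates esBAF inhibition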
MITF act – MITF TRPM1 promoter activation in melanoma cells | SK-MEL-5 TRPM1-promoter luciferase, 24 h; % of positive control, neutral wells = 0 | activation, % at 12.5 µM | actives 0.75% (n = 300,000);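 active = mean activation of at least 80% with every replicate also reaching 80%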;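 also: 0% = neutral control wells and 100% = parthenolide positive control wells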
Wnt bcat act – activates Wnt/beta-catenin signaling in a reporter cell assay. activator, plate reader. actives 1.2% (n = 300,000). activation, % at 9.35 µM. AID 743398; in the data active = activation above about 30%, passing the limit was not always enough;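 also: 0% = neutral control wells and 100% = positive control wells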
HSF-1 act – increases HSF-1 driven luciferase reporter signal. NIH3T3-HGL HSF-1 luciferase reporter, MG132, 8 h; 100% = twice DMSO control signal. actives 1.7% (n = 300,000). activation, % at 9 µM. AID 504408;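 active = mean replicate activation of at least 50% with a set share of replicates each reaching 50%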;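 also: 0% = median of the neutral control wells and 100% = twice that signal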
HSF1 inhib – HSF1 inhibition; AID 2098; NIH3T3-HGL HSE-luciferase, MG132-induced, luminescence 8 h; active compounds read low; activity change, negative = inhibition, % at 7.5 µM (by protocol); actives 0.77% (n = 300,000);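 active = more than half of replicate wells show activity change below -50%, luminescence cut by over half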;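 also: luciferase reports HSF-1 transcriptional activity via heat shock element; 0% = median of DMSO wells and -100% = zero luminescence signal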
* marks the source's active call; other numbers are inactive results; u = inconclusive; x = no result given. An excerpt weighted towards active compounds, which were near 3.9% of everything screened.

SMILES	esBAF inh	MITF act	Wnt bcat act	HSF-1 act	HSF1 inhib
O=C(O)CCC(=O)OCc1c(-c2ccccc2)ncc2ccccc12	1	4	0	x	x
COc1ccc(NC(=O)N[C@H]2C=C[C@H](CC(=O)NC3CCC3)O[C@@H]2CO)cc1	0	x	x	x	x
Cc1cc(C(=O)OCC(=O)NC2CC2)ccc1[N+](=O)[O-]	3	4	1	x	x
CSc1nc(-c2ccc(C)cc2)nc(C(Cl)Cl)n1	x	x	x	37	28
Cc1ccc(S(=O)(=O)N(C)C[C@@H]2OCCCC[C@@H](C)Oc3ccc(NC(=O)c4ccccc4)cc3C(=O)N([C@@H](C)CO)C[C@H]2C)cc1	2	x	x	x	x
CCc1ccc(CNC(=O)Cc2ccc(NC(=O)C3=C(C)OCCS3)cc2)cc1	21	13	7	-3	-6
COc1ccc(NC(=O)Nc2ccc3oc(C)nc3c2)cc1	x	44	40*	40	14
CC(C)OC(=O)c1ccc2ccc(-c3ccccc3)nc2c1	55*	x	24	x	x
C[C@@H]1CCCCO[C@H](CN(C)Cc2ccc(C(F)(F)F)cc2)[C@H](C)CN([C@H](C)CO)C(=O)c2cc(NC(=O)CCCN(C)C)ccc2O1	2	x	x	x	x
O=C(c1ccccc1)c1cnc(-c2ccc(Cl)cc2)s1	39	x	40*	14	10
O=C(Nc1nc2cc3c(cc2s1)OCCO3)c1ccco1	-76	-63	7	-61	-55*
Cc1ccccc1S(=O)(=O)Oc1ccc2ccc(O)cc2c1	74*	x	9	5	0
CCN(C(=O)c1cc2c(=O)[nH]c3ccc(C)cc3c2s1)c1ccccc1C	-5	26	-3	43	13
COc1cccc2[nH]c3c(N4CCC(C)CC4)ncnc3c12	1	29	11	21	-3
CC(=O)Oc1oc(-c2ccccc2)nc1C=Nc1ccc(N(C)C)cc1	2	x	6	44	25
CCOc1ccc(N(CC(=O)NN=C2CCCC2)S(C)(=O)=O)cc1	-8	-4	5	-90	-87*
O=C(CCNC(=O)c1ccc(Cl)cc1)NC1CCCCCC1	26	10	38*	x	x
O=C(Nc1ccc(NC(=O)c2ccccc2)nc1)c1ccncc1	43*	12	23	7	4
Cc1ccc(NC(=O)c2ccc(Cn3cc(Br)cn3)o2)cc1	5	-2	3	226*	160
Cc1nnc(NC(=O)c2ccc(S(=O)(=O)N3CCCCC3)cc2)s1	3	1	63*	x	x
COc1cccc(S(=O)(=O)N(C)C[C@@H]2Oc3cc(C4=CCCC4)ccc3S(=O)(=O)N([C@H](C)CO)C[C@H]2C)c1	3	x	x	x	x
C[C@@H]1CCCCO[C@@H](CN(C)Cc2ccc(C(=O)O)cc2)[C@@H](C)CN([C@@H](C)CO)C(=O)c2cc(NC(=O)CCC(F)(F)F)ccc2O1	1	x	x	x	x
CN1CCN(C(=O)C[C@H]2C[C@@H]3c4cc(NC(=O)Nc5ccccc5F)ccc4O[C@@H]3[C@H](CO)O2)CC1	-6	x	x	x	x
COCCNC(=O)c1cc2sc3ccccc3c2s1	2	x	46*	2	23
CCOC(=O)N1CCC(N2C(=O)c3ccccc3C2Nc2cc(C(=O)OC)cc(C(=O)OC)c2)CC1 (centres undefined)	-1	x	-2	-82	-78*
CN(CC(=O)Nc1cccc(F)c1)CC(=O)Nc1cccc(S(N)(=O)=O)c1	x	3	-3	-80	-72*
COc1ccc(OC)c(/C=C/C(=O)Nc2ccc3c(c2)CCC3)c1	x	-1	-1	6	5
CC1Sc2ccc(C(=O)OCc3ccccc3Cl)cc2NC1=O (centres undefined)	x	186*	u	13	6
